Our source for the normalised cell number values is PubChem BioAssay.

A short description of the first assay: EMT-state selective cytotoxicity in co-culture – imaging, PC-3E GFP, TEM4-18 mCherry, primary screen (AID 1345086).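 Also: cells exposed to compound for 72 h before imaging.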 The following applies: PC-3E GFP / TEM4-18 mCherry co-culture, imaging cell counts; measured here: epithelial PC-3E GFP cell survival; at 1 µM.
Turning to `O=C(Cc1ccncc1)c1ccc(F)cc1`, the normalised cell number stood at 0.82.
On the same count and under the same terms, under `C[C@@H]1C=C2C=C[C@@](C)(O)[C@](C)(C(=O)CCO)[C@H]2[C@@H](O)C1` stands 1.08; under `O=c1c2cc(O)c(O)cc2oc2cc(O)c(C3O[C@H](CO)[C@H](O)[C@@H](O)[C@H]3O)c(O)c12` (stereo partly specified), 0.99.
The same measure, in the same setting: as for `COc1ccc(-c2cc(=O)c3c(O)cc(OC)cc3o2)cc1`, the figure is 1.08; as for `O=c1c(O)c(-c2ccccc2)oc2cc(O)cc(O)c12`, 1.07.
On the same count and under the same terms, as for `C=C(C)n1cc(C(=O)O)c(=O)c2cc(F)c(N3CC[C@@H](CN)C3)c(OC)c21`, the figure is 1.07.

Still in this assay, the particulars now being: PC-3E GFP / TEM4-18 mCherry co-culture, imaging cell counts; measured here: mesenchymal TEM4-18 mCherry cell survival; at 1 µM.
Compound `CC(=O)NCCc1ccc(O)c(-c2c(O)c(O)c3c(c2O)C(=O)c2c(cc(O)c(C(=O)O)c2C(=O)O)C3=O)c1` showed a normalised cell number of 1.07.
Same read-out and setting: as for `CC(C)(O)CC[C@@H](O)[C@](C)(O)C1CC[C@@]2(O)C3=CC(=O)C4C[C@@H](O)[C@@H](O)C[C@]4(C)C3CC[C@]12C` (stereo partly specified), the figure is 0.88; as for `C[C@@H]1CCC2[C@](C)(CO)[C@@H](O)CC[C@]2(C)[C@@]12CC[C@@](CO)(CCO)O2` (stereo partly specified), 0.94; as for `COC1=C(O)C(=O)c2c(cc3oc(C(C)=O)c(O)c3c2O)C1=O`, 1.12.
In turn, `CC(CC(=O)N1C(=O)OC[C@@H]1Cc1ccccc1)N1C(=S)OC[C@H]1c1ccccc1` (stereo partly specified) displayed a normalised cell number of 1.02.
Still for that read-out and setting: as for `O=C(NCC[C@H](O)C(=O)O)OCc1ccccc1`, the figure is 1.14.
Same read-out and setting: as for `CC(=O)OCC1=C[C@]2(O)CC3=C(CC24O[C@@H]4C1=O)[C@@]1(C)CCCC(C)(C)[C@@H]1CC3` (stereo partly specified), the figure is 0.94; as for `CC1COc2c(N)c(F)cc3c(=O)c(C(=O)O)cn1c23` (stereo unspecified), 1.01.
Consider `CC(C)=CCCC(C)[C@@H]1CC[C@]2(C)C3=C(CC[C@@]12C)C1(C)CC[C@H](O)C(C)(C)C1CC3` (stereo partly specified), for which the normalised cell number is 0.98.
On the same count and under the same terms, under `O=C1NCC[C@H]1Oc1ccc(Oc2cnc3ccc(Cl)cc3n2)cc1` stands 0.9; under `COC(=O)c1cn(C2CC2)c2c(OC)c(F)c(F)cc2c1=O`, 1.
`COc1cccc(Oc2c(O)cc(C)cc2CC(=O)c2cc(C)cc(O)c2C(=O)c2c(O)cccc2O)c1C(=O)O` registered a normalised cell number of 1.21.
Still for that read-out and setting: under `NCC1O[C@@H](OC2C(N)C[C@@H](N)C(O)[C@H]2OC2OC(CO)C(OC3OC(CN)[C@@H](O)C(O)[C@H]3N)C2O)C(N)[C@@H](O)C1O` (stereo partly specified) stands 0.99.
The same measure, in the same setting: under `C[C@H](Cc1cc(O)cc(O)c1C(=O)O[C@H](C)CC(=O)O[C@H](C)Cc1cc(O)cc(O)c1C(=O)O[C@H](C)CC1Cc2cc(O)cc(O)c2C(=O)O1)OC(=O)C[C@@H](C)O` (stereo partly specified) stands 0.83.
With `CCC(=O)O[C@]1(C(=O)SCF)[C@H](C)CC2C3CC(F)C4=CC(=O)C=C[C@]4(C)C3(F)[C@@H](O)C[C@@]21C` (stereo partly specified), the normalised cell number is 0.9.
Same read-out and setting: as for `CCN1CC(CCN2CCOCC2)C(C(c2ccccc2)c2ccccc2)C1=O` (stereo unspecified), the figure is 0.81; as for `CC(C)CC1OC23SCC(c4ccccc4)N2C(=O)C1C(C)(C)S3` (stereo unspecified), 1.03; as for `Cc1ccc(S[C@H]2OC(CO)C(O)[C@@H]3OC(=O)N[C@H]23)cc1` (stereo partly specified), 0.99.
Same read-out and setting: under `C=C1[C@@H](C)C2[C@H](Cc3c[nH]c4ccccc34)NC(=O)[C@]23C(=O)/C=C/C(=O)[C@H](OC(C)=O)/C(C)=C/[C@@H](C)C/C=C/[C@H]3[C@@H]1O` (stereo partly specified) stands 1.06.
On the same count and under the same terms, under `CO[C@H]1/C=C/C[C@@H](C)OC(=O)c2c(O)cc(O)cc2CC(=O)CCC1` stands 0.98; under `Nc1nc(=S)c2ncn(C3O[C@H](CO)[C@@H](O)[C@H]3O)c2[nH]1` (stereo partly specified), 0.85.
`COC(=O)C[C@H]1C2(C)CC34OC5(C)O[C@]6(C7/C(=C(/O)C(C)C)C(=O)O[C@@H](c8ccoc8)[C@]7(C)C(OC(C)=O)[C@@H](OC(C)=O)[C@]6(O5)C13C)[C@H](OC(C)=O)[C@@]4(O)C2OC(=O)C(C)C` (stereo partly specified) came in with a normalised cell number of 1.1.
Same read-out and setting: as for `CC(=O)N[C@@H]1[C@@H](OC(C)C(=O)O)[C@H](O)[C@@H](CO)O[C@H]1O` (stereo partly specified), the figure is 1; as for `C=C1OC(=O)c2c(OC)cc(OC)c(C)c2C1C` (stereo unspecified), 0.98; as for `C=C(C)n1cc(C(=O)OC)c(=O)c2cc(F)c(F)c(OC)c21`, 1.14.
In the case of `COC(=O)CC1C(C)(C)C(OC(C)=O)[C@@H]2[C@@H](OC(C)=O)[C@]34O[C@@]2(O)C1(C)C3CC[C@]1(C)C4=CC(=O)O[C@H]1c1ccoc1` (stereo partly specified), the normalised cell number stood at 0.95.
On the same count and under the same terms, under `COc1cc(O)c2c(c1C)C(C(C)=O)COC2=O` (stereo unspecified) stands 0.28.
Compound `COc1c(N2CC[C@@H](CN)C2)c(F)cc2c(=O)c(C(=O)O)cn(Cc3ccc(-c4ccccc4)cc3)c12` showed a normalised cell number of 0.98.
In turn, `O=C1C=CC2(Oc3cccc4cccc(c34)O2)[C@H]2[C@H]1[C@@H](O)C=C[C@H]2O` yielded a normalised cell number of 1.04.
Turning to `CCO[C@H]1OC(C(=O)OC)C(OC(=O)CCC(=O)O)[C@H](OC(=O)c2ccccc2)[C@@H]1OC(=O)c1ccccc1` (stereo partly specified), the normalised cell number was 1.07.
Same read-out and setting: as for `CC(=O)O[C@@H]1CC2C(C)(C)[C@H](O)C[C@H](O)[C@]2(C)C2CC[C@@]3(C)[C@H](c4ccoc4)OC(=O)[C@H]4O[C@]43[C@@]21C` (stereo partly specified), the figure is 1.03; as for `CC1CC(O)C2C=CC(CC(=O)O1)O2` (stereo unspecified), 0.53; as for `COC(=O)C[C@H]1C(C)(C)C(=O)[C@@H]2CC3C4=CC(=O)O[C@@H](c5ccoc5)[C@]4(C)CCC3C1(C)C2=O` (stereo partly specified), 0.94.
Same read-out and setting: as for `COc1cc(CC(=O)O)c(C(C)=O)c(O)c1OC`, the figure is 1.06; as for `O=C(Cc1ccncc1)c1ccc(F)cc1`, 0.95.
The same measure, in the same setting: under `C[C@@H]1C=C2C=C[C@@](C)(O)[C@](C)(C(=O)CCO)[C@H]2[C@@H](O)C1` stands 0.91.
For `O=c1c2cc(O)c(O)cc2oc2cc(O)c(C3O[C@H](CO)[C@H](O)[C@@H](O)[C@H]3O)c(O)c12` (stereo partly specified), the normalised cell number came out at 0.85.
On the same count and under the same terms, as for `COc1ccc(-c2cc(=O)c3c(O)cc(OC)cc3o2)cc1`, the figure is 1.24; as for `O=c1c(O)c(-c2ccccc2)oc2cc(O)cc(O)c12`, 0.96.
Same read-out and setting: under `C=C(C)n1cc(C(=O)O)c(=O)c2cc(F)c(N3CC[C@@H](CN)C3)c(OC)c21` stands 1.21.
